Reference: PubChem BioAssay AID1851 (National Center for Advancing Translational Sciences (NCATS), 2009)
Out of some 16,000 compounds screened, about 5,100 (32%) were called active. Roughly 25% stayed inconclusive and do not appear here. Calls come from the whole dose curve; as a rule, active = well fitted curve in the direction sought with a large enough effect; inconclusive = small, poorly fitted or top-dose-only effect, or effect the other way; inactive = no such curve, though single readings can be large or run the other way. The list shows a part of the results. Peptide text beside a SMILES is read from it.

target: Cytochrome P450 3A4 (Homo sapiens) (UniProt P08684); test: Cytochrome panel assay with activity outcomes; details: recombinant CYP, pro-luciferin dealkylation, luminescence, p450-cyp3a4; series mostly up to 57.1 µM
Sequence (P08684 whole entry, looked up): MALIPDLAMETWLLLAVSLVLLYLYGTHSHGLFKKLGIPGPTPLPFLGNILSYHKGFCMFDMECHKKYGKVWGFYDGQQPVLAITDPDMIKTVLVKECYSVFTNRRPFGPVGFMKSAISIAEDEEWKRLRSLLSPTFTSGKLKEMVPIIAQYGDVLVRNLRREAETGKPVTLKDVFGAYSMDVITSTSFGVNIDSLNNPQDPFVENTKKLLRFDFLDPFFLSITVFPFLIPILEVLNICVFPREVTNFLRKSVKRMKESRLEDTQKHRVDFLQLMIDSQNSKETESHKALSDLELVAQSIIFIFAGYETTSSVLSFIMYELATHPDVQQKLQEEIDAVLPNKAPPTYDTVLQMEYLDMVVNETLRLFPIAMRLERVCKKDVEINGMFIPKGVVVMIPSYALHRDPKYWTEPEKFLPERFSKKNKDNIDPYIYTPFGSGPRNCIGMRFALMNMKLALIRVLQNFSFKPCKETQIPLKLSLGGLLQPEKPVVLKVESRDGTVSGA
% is set by controls: 0 for no effect and ±100 for the full control effect.

SMILES | AC50 | activity, negative = inhibition
COC(=O)C1=C(C)OC(N)=C(C#N)C1c1cc(OC)ccc1OC (centres undefined) | 8.91 µM (active) | 
O=C(O)c1cc(S(=O)(=O)NCC2CCCO2)ccc1Cl (centres undefined) | inactive | 
Cc1ccc(/C=C2\Sc3ccccc3C2=O)s1 | 20 µM (active) | 
CN(C)c1ncc2nc(-c3cccs3)c(=O)n(-c3ccccc3)c2n1 | inactive | 
CC(=O)NNc1cccc(Cl)n1 | inactive | 
Cc1noc(C)c1COc1ccc(C(=O)NCC2CCCO2)cc1 (centres undefined) | inactive | 
Cc1cc(C(F)(F)F)n2nc(-c3cnn(C)c3C(F)(F)F)c(Cl)c2n1 | inactive | 
COc1ccccc1N1CCN(C[C@@H]2CN3C(=O)N(C)c4ccccc4C3=N2)CC1 | 15.8 µM (active) | 
Cc1c(C)c2c(C)[nH]nc2oc1=O |  | 4.7% [at 11.4 µM] (inactive)
O=C(c1cn(-c2ccccc2)nc1-c1cccs1)N1CCOCC1 | 15.8 µM (active) | 
COc1ccc2[nH]cc(CCNc3cc(-c4cccnc4)ncn3)c2c1 | 3.98 µM (active) | 
Cc1cc(C)cc(N(C(=O)C2CCCC2)C2C=CS(=O)(=O)C2)c1 (centres undefined) |  | -15.4% [at 2.29 µM] (inactive)
COc1ccccc1C1=NOC(COC(=O)c2ccc3ccccc3n2)C1 (centres undefined) | 17.8 µM (active) | 
O=C(Nc1ncc(Cc2cc(Cl)ccc2Cl)s1)c1ccc([N+](=O)[O-])cc1 | 6.31 µM (active) | 
Cc1cc(C)c2c(=O)[nH]c(SCC(=O)N(C)C)nc2n1 | inactive | 
CCCSc1nnc(CSc2nc3nc(C)cc(C)n3n2)o1 |  | 5.19% [at 11.4 µM] (inactive)
COc1ccc(S(=O)(=O)N2CC3CCCN3c3ccc(C(F)(F)F)cc32)cc1 (centres undefined) | 1 µM (active) | 
O=C(O)c1ccccc1C(=O)Nc1cc2c(cc1Br)-c1ccccc1C2=O |  | -24.8% [at 11.4 µM] (inactive)
CC(CC(=O)Nc1ccc(Cl)c([N+](=O)[O-])c1)c1ccccc1 (centres undefined) | 10 µM (active) | 
CCCC(c1cc(C(C)(C)C)c(O)cc1C)c1cc(C(C)(C)C)c(O)cc1C |  | 5.69% [at 11.4 µM] (inactive)

SMILES | AC50 | activity, negative = inhibition
CCOc1ccc(-c2nnn(CC(=O)Nc3cc(OC)ccc3OC)n2)cc1OCC | 3.55 µM (active) | 
NCCNC(=O)c1ccc(Cl)cc1 | inactive | 
CC1CCCC(n2c(=S)[nH]c3ccccc3c2=O)C1C (centres undefined) | 7.94 µM (active) | 
C/C(CCN1CCc2nc(-c3ccccc3)c(-c3ccccc3)cc2C1)=N\O[C@@H](C)CN1CCCCc2nc(C)c(C)cc21 | 3.98 µM (active) | 
Cc1noc(C)c1-c1cncnc1NCc1cccnc1 | 3.16 µM (active) | 
COC(=O)Nc1nc2ccc(C(=O)c3cccs3)cc2[nH]1 | inactive | 
CCOc1ccc(NC(=O)CCNS(=O)(=O)c2ccc3c(c2)c(=O)n(C)c(=O)n3C)cc1 | 14.1 µM (active) | 
COc1cc(CNCCc2c[nH]c3ccccc23)ccc1OCc1ccccc1F | 7.08 µM (active) | 
CCNc1ncc2nc(CCc3ccccc3)c(=O)n(C3CC3)c2n1 | 15.8 µM (active) | 
Cc1noc(NS(=O)(=O)c2ccc(N)cc2)c1C | inactive | 
Clc1ccc(N2CCCCCC2)nn1 | inactive | 
CN1CCN(C(=O)c2ccc(-n3cccc3)cc2)CC1 | inactive | 
O=C(O)Cc1cccnc1 |  | -12.2% [at 11.4 µM] (inactive)
c1csc(CNc2ncncc2-c2ccc3c(c2)OCO3)c1 | inactive | 
COc1ccc(/C=N/NC(=O)c2ccn[nH]2)cc1COc1ccc(F)cc1 |  | -10.3% [at 2.29 µM] (inactive)
O=C(COc1ccc(Cl)cc1)NCCC1=CCCCC1 |  | -14.7% [at 11.4 µM] (inactive)
Oc1ccc(C2Nc3cccc4cccc(c34)N2)c(O)c1 | 15.8 µM (active) | 
Cc1cc2nc(C)n(CCCN)c2cc1C | inactive | 
COC(=O)C(CC(C)C)NC(=O)C(N)Cc1ccccc1 (stereo not drawn) (H-Phe-Leu-OMe; configuration not given here) | 14.1 µM (active) | 
COc1ccc(C2=Nc3cccc4cccc(c34)N2)cc1 | inactive | 

SMILES | AC50 | activity, negative = inhibition
CCOc1ccc(C2C(C(=O)O)c3ccccc3C(=O)N2CCN2CCOCC2)cc1 (centres undefined) | inactive | 
CC(=O)OC[C@@H]1O[C@H](C/C=N\O[C@@H](C)c2cc(-c3c(C)cc(C)cc3C)no2)C=C[C@@H]1OC(C)=O | 3.16 µM (active) | 
Cc1cccc(CNc2ccnc(-c3ccc(C(=O)N(C)C)cc3)n2)c1 | 3.16 µM (active) | 
Nc1nc2c(C(=O)NCc3cccs3)nnn2c2cccc(Cl)c12 |  | -1.06% [at 11.4 µM] (inactive)
COC(=O)[C@@]1(Cc2ccc(OC)cc2)[C@H]2c3cc(C(=O)N(C)C)[nH]c3C[C@H]2CN1C(=O)c1ccccc1 | 1.58 µM (active) | 
O=C1CCCN1c1ccc(S(=O)(=O)Oc2cccc(Cl)c2)cc1[N+](=O)[O-] | 12.6 µM (active) | 
O=c1ccc(Oc2nc(N3CCOCC3)nc(N3CCOCC3)n2)n[nH]1 | inactive | 
COC(=O)c1c(NC(C)=O)sc(Cc2ccccc2)c1C | 14.1 µM (active) | 
Cn1c(CN2CCCC2)nc2cc(NC(=O)C3CCCCC3)ccc21 | inactive | 
O=C1C[C@@H](O)[C@@H](O)[C@H]2[C@@H]3C(=O)N(Cc4ccc5c(c4)OCO5)C(=O)[C@@H]3CC[C@H]12 | 3.98 µM (active) | 
COc1ccc(-c2[nH]c(-c3ccc(C(=O)O)cc3)nc2-c2ccccc2)cc1 | inactive | 
CCOC(=O)C1CCN(C(=O)C2CCN(S(=O)(=O)N3CCCC3)CC2)CC1 | inactive | 
Cc1ccc(CNC(=O)CCc2c(C)nc3ncnn3c2C)cc1 | 2 µM (active) | 
Cc1c(S(=O)(=O)O)ccc(N=Nc2c(O)c(C(=O)O)cc3ccccc23)c1Cl |  | 1.31% [at 11.4 µM] (inactive)
Cc1cc(NC(=O)CSc2nc3ccccc3c(=O)n2CCCC(=O)NCc2ccco2)n[nH]1 | 3.55 µM (active) | 
COc1ccc(N(C)C(=O)c2ccc3nc(-c4ccccc4)c(-c4ccccc4)nc3c2)cc1 | 7.94 µM (active) | 
CC(=O)Oc1ccccc1C(=O)Oc1ccccc1C(=O)O |  | -1.9% [at 25.6 µM] (inactive)
O=S(=O)(Nc1ccc(Cc2ccncc2)cc1)c1cccs1 | 0.355 µM (active) | 
CC(C)NNC(=O)c1ccncc1 | inactive | 
